{"source": "ChEMBL document CHEMBL3988442", "about": "“University of Dundee, Small-Polar-MMV Screening Library” (2021)", "tested_on": "Leishmania donovani", "test": "Leishmania intramacrophage assay", "type": "functional, organism-based", "design": "scale not given: in the data most compounds retested in dose-response had high values", "note": "Out of some 69,000 compounds screened, about 1,000 (1.4%) showed an effect of 50% or more. The list comes from a sample in which strong results are over-represented; it also holds similar structures and randomly drawn compounds.", "data": [{"smiles": "O=C(NCc1ccccn1)NC1CCOc2ccccc21", "note": "(stereo not drawn)", "values": [{"measurement": "Percent Effect", "setting": "30 µM, 30.03 µM", "result": 24.88, "unit": "%"}]}, {"smiles": "Cc1cc(CN(C)C(=O)c2ccc(F)cc2F)no1", "values": [{"measurement": "Percent Effect", "setting": "30.3 µM, […]", "result": -6.199, "unit": "%"}]}, {"smiles": "Cc1ccc(CN2CCOC(c3cnccn3)C2)s1", "note": "(stereo not drawn)", "values": [{"measurement": "Percent Effect", "setting": "30.3 µM, […]", "result": 57.91, "unit": "%"}]}, {"smiles": "Cc1ccc(CN2CCCC(c3cnccn3)C2)s1", "note": "(stereo not drawn)", "values": [{"measurement": "Percent Effect", "setting": "30.3 µM, […]", "result": 27.06, "unit": "%"}]}, {"smiles": "Cc1ccc(CN2CCC(c3cnccn3)CC2)s1", "values": [{"measurement": "Percent Effect", "setting": "30.3 µM, […]", "result": 12.08, "unit": "%"}]}, {"smiles": "COc1ccc(CNC(C)c2ccc(Cl)c(Cl)c2)c(OC)c1OC", "note": "(stereo not drawn)", "values": [{"measurement": "Percent Effect", "setting": "30.3 µM, […]", "result": 55.53, "unit": "%"}]}, {"smiles": "COc1ccc(CNC(C)c2cccc(Cl)c2)c(OC)c1OC", "note": "(stereo not drawn)", "values": [{"measurement": "Percent Effect", "setting": "30 µM, 30.03 µM", "result": 25.49, "unit": "%"}]}, {"smiles": "COc1ccc(CNC(C)c2ccc(Cl)cc2)c(OC)c1OC", "note": "(stereo not drawn)", "values": [{"measurement": "Percent Effect", "setting": "30.3 µM, […]", "result": 11.12, "unit": "%"}]}, {"smiles": "Cc1sc2nc(CCN)nc(N3CCN(S(C)(=O)=O)CC3)c2c1C", "values": [{"measurement": "Percent Effect", "setting": "30.3 µM, […]", "result": -0.9568, "unit": "%"}]}, {"smiles": "CCOC(=O)N1CCN(c2nc(CCN)nc3sc(C)c(C)c23)CC1", "values": [{"measurement": "Percent Effect", "setting": "30.3 µM, […]", "result": 81.77, "unit": "%"}]}, {"smiles": "Cc1sc2nc(C(F)(F)F)nc(N3CCN(C)CC3)c2c1C", "values": [{"measurement": "Percent Effect", "setting": "30.3 µM, […]", "result": 9.999, "unit": "%"}]}, {"smiles": "Cc1sc2nc(CCN)nc(N3CCC(N4CCCC4)CC3)c2c1C", "values": [{"measurement": "Percent Effect", "setting": "30.3 µM, […]", "result": 27.1, "unit": "%"}]}, {"smiles": "Cc1sc2nc(CCN)nc(N3CC(N4CCCCC4)C3)c2c1C", "values": [{"measurement": "Percent Effect", "setting": "30.3 µM, […]", "result": 85.94, "unit": "%"}]}, {"smiles": "Cc1sc2nc(CCN)nc(N3CCS(=O)(=O)CC3)c2c1C", "values": [{"measurement": "Percent Effect", "setting": "30.3 µM, […]", "result": 0.7518, "unit": "%"}]}, {"smiles": "Cc1ccc(NC(=O)N2CCOC(C)(c3cnn(C)c3)C2)c(C)c1", "note": "(stereo not drawn)", "values": [{"measurement": "Percent Effect", "setting": "30.3 µM, […]", "result": 12.13, "unit": "%"}]}, {"smiles": "Cc1nn(C)c(C)c1S(=O)(=O)N(C)Cc1nn(C)c(Cl)c1Cl", "values": [{"measurement": "Percent Effect", "setting": "30.3 µM, […]", "result": 1.519, "unit": "%"}]}, {"smiles": "Cc1cn2c(n1)CCC(NC(=O)c1oc(Br)cc1C)C2", "note": "(stereo not drawn)", "values": [{"measurement": "Percent Effect", "setting": "30 µM", "result": 33.37, "unit": "%"}]}, {"smiles": "N#Cc1ccc(N2CC3(CCN(c4nccs4)C3)C2)nc1.O=CO.O=CO", "values": [{"measurement": "Percent Effect", "setting": "30.3 µM, […]", "result": 9.16, "unit": "%"}]}, {"smiles": "O=C1CC2(CCCC2)CN1CCOc1ccc(F)cc1", "values": [{"measurement": "Percent Effect", "setting": "30.3 µM, […]", "result": 12.36, "unit": "%"}]}, {"smiles": "CCN1CC2(CCC1=O)CCN(CCOc1ccc(F)cc1)CC2", "values": [{"measurement": "Percent Effect", "setting": "30.3 µM, […]", "result": 19.57, "unit": "%"}]}, {"smiles": "CCN1CC2(CCN(CCOc3ccc(F)cc3)CC2)CC1=O", "values": [{"measurement": "Percent Effect", "setting": "30.3 µM, […]", "result": 52.2, "unit": "%"}]}, {"smiles": "Cn1cc(C(=O)OC2CN(c3nc4c(C(F)(F)F)cccc4s3)C2)nn1", "values": [{"measurement": "Percent Effect", "setting": "30.3 µM, […]", "result": 15.05, "unit": "%"}]}, {"smiles": "Cc1ccc(C(=O)NCC(O)CN2CCCC2=O)cc1Cl", "note": "(stereo not drawn)", "values": [{"measurement": "Percent Effect", "setting": "30.3 µM, […]", "result": -2.277, "unit": "%"}]}, {"smiles": "Cc1csc(CCNC(=O)C2CCCN(C3CCOCC3)C2)n1", "note": "(stereo not drawn)", "values": [{"measurement": "Percent Effect", "setting": "30.3 µM, […]", "result": -3.021, "unit": "%"}]}, {"smiles": "O=C(NCCc1c[nH]cn1)C1CCCN(C2CCOCC2)C1", "note": "(stereo not drawn)", "values": [{"measurement": "Percent Effect", "setting": "30.3 µM, […]", "result": -4.763, "unit": "%"}]}, {"smiles": "Cn1c(CCNC(=O)C2CCCN(C3CCOCC3)C2)n[nH]c1=O", "note": "(stereo not drawn)", "values": [{"measurement": "Percent Effect", "setting": "30.3 µM, […]", "result": 60.82, "unit": "%"}]}, {"smiles": "CC(C)c1nc(CN(C)C(=O)C2CC(=O)N(Cc3ccncc3)C2)cs1", "note": "(stereo not drawn)", "values": [{"measurement": "Percent Effect", "setting": "30.3 µM, […]", "result": 1.333, "unit": "%"}]}, {"smiles": "Cn1ccnc1CN1CCC2(CC1)CC(NC(=O)c1ccccn1)CO2.O=C(O)C(F)(F)F", "note": "(stereo not drawn)", "values": [{"measurement": "Percent Effect", "setting": "30 µM, 30.03 µM", "result": 2.919, "unit": "%"}]}, {"smiles": "O=C(NC1COC2(CCN(Cc3ccccn3)CC2)C1)c1ccccn1.O=C(O)C(F)(F)F", "note": "(stereo not drawn)", "values": [{"measurement": "Percent Effect", "setting": "30 µM, 30.03 µM", "result": 99.23, "unit": "%"}]}, {"smiles": "Cc1nc(C(=O)N(C)C)nn1-c1ccccc1C(C)C", "values": [{"measurement": "Percent Effect", "setting": "30.3 µM, […]", "result": 17.02, "unit": "%"}]}, {"smiles": "CCN1CC2(CC1=O)CN(Cc1cnn(C)c1)CCN(C(C)=O)C2.O=C(O)C(F)(F)F", "note": "(stereo not drawn)", "values": [{"measurement": "Percent Effect", "setting": "30 µM, 30.03 µM", "result": 8.348, "unit": "%"}]}, {"smiles": "O=C(NCCc1ccccc1)C1CCC(Cn2cnnn2)CC1", "note": "(stereo not drawn)", "values": [{"measurement": "Percent Effect", "setting": "30 µM, 30.03 µM", "result": 4.824, "unit": "%"}]}, {"smiles": "CCC(=O)N1CCN(S(=O)(=O)c2cccc(F)c2)[C@H]2CS(=O)(=O)C[C@H]21", "values": [{"measurement": "Percent Effect", "setting": "30.3 µM, […]", "result": 19.41, "unit": "%"}]}, {"smiles": "COCC(=O)N1CCN(S(=O)(=O)c2ccccc2)[C@H]2CS(=O)(=O)C[C@H]21", "values": [{"measurement": "Percent Effect", "setting": "30.3 µM, […]", "result": 50.92, "unit": "%"}]}, {"smiles": "COCC(=O)N1CCN(S(=O)(=O)c2cccs2)[C@H]2CS(=O)(=O)C[C@H]21", "values": [{"measurement": "Percent Effect", "setting": "30.3 µM, […]", "result": -6.326, "unit": "%"}]}, {"smiles": "CS(=O)(=O)CC(=O)N1C[C@@H]2COC[C@]2(c2nnc(C3CC3)o2)C1", "values": [{"measurement": "Percent Effect", "setting": "30 µM, 30.03 µM", "result": 6.501, "unit": "%"}]}, {"smiles": "COc1cccc2c1ccn2CCC(=O)Nc1c2c(nn1C)CSC2", "values": [{"measurement": "Percent Effect", "setting": "30.3 µM, […]", "result": -9.12, "unit": "%"}]}, {"smiles": "CCN(CC)C(=O)CS(=O)(=O)c1cc(OC)c(OC)cc1C", "values": [{"measurement": "Percent Effect", "setting": "30.3 µM, […]", "result": -79.93, "unit": "%"}]}, {"smiles": "N#Cc1c(F)cccc1N1CCCC(C(=O)Nc2nncs2)C1", "note": "(stereo not drawn)", "values": [{"measurement": "Percent Effect", "setting": "30.3 µM, […]", "result": 39.68, "unit": "%"}]}, {"smiles": "N#Cc1c(F)cccc1N1CCC(C(=O)Nc2nccs2)CC1", "values": [{"measurement": "Percent Effect", "setting": "30.3 µM, […]", "result": 8.432, "unit": "%"}]}, {"smiles": "N#Cc1c(F)cccc1N1CCN(C(=O)Nc2nncs2)CC1", "values": [{"measurement": "Percent Effect", "setting": "30.3 µM, […]", "result": 50.08, "unit": "%"}]}, {"smiles": "COCCN(Cc1ccccc1)Cc1nc(-c2ccsc2)no1", "values": [{"measurement": "Percent Effect", "setting": "30.3 µM, […]", "result": 22.89, "unit": "%"}]}, {"smiles": "Cc1cc(C2CCC2)nc(NCC(C)(C)N2CCCC2)n1", "values": [{"measurement": "Percent Effect", "setting": "30.3 µM, […]", "result": 9.291, "unit": "%"}]}, {"smiles": "Cc1cc(C2CCC2)nc(NCC(C)(C)N2CCOCC2)n1", "values": [{"measurement": "Percent Effect", "setting": "30.3 µM, […]", "result": 23.38, "unit": "%"}]}, {"smiles": "CCN1CCN(C(C)(C)CNc2nc(C)cc(C3CCC3)n2)CC1", "values": [{"measurement": "Percent Effect", "setting": "30.3 µM, […]", "result": 54.39, "unit": "%"}]}, {"smiles": "CCc1nc(C)c([C@H]2CN(C)C[C@@H]2C(=O)NCCc2cnccn2)[nH]1", "values": [{"measurement": "Percent Effect", "setting": "30 µM, 30.03 µM", "result": 23.64, "unit": "%"}]}, {"smiles": "CCNC(=O)NC(=O)CN1CCOC(c2ccccc2Cl)C1", "note": "(stereo not drawn)", "values": [{"measurement": "Percent Effect", "setting": "30.3 µM, […]", "result": 7.788, "unit": "%"}]}, {"smiles": "CN(C)CCNc1cc(-c2ncccn2)c2cc[nH]c2n1", "values": [{"measurement": "Percent Effect", "setting": "30.3 µM, […]", "result": 4.01, "unit": "%"}]}]}
